Source: PubChem BioAssay AID624330 (Southern Research Specialized Biocontainment Screening …, 2012)
Out of some 340,000 compounds screened, about 2,100 (0.62%) were called active.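 The calls were made as follows: active = first-screen hits whose inhibition reached a set limit at any dose in the follow-up dose series; inconclusive = inhibition above the set first-screen limit but never retested; inactive = the rest.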 The list is a sample of the results. Potency and affinity values are given separately.

target: Rac GTPase-activating protein 1 (Homo sapiens) (UniProt Q9H0H5); assay: MgcRacGAP GTPase-activating activity inhibitors, confirmation, biochemical, ADP Hunter fluorescence, primary and confirmatory (AID 624330); details: MgcRacGAP-stimulated Rac1 GTP hydrolysis, at 30 µM, active compounds read high, GST-tagged Rac1 F28L mutant substrate;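 also: fluorescence reports GDP produced by GAP-driven GTP hydrolysis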
Sequence (Q9H0H5 whole entry, looked up): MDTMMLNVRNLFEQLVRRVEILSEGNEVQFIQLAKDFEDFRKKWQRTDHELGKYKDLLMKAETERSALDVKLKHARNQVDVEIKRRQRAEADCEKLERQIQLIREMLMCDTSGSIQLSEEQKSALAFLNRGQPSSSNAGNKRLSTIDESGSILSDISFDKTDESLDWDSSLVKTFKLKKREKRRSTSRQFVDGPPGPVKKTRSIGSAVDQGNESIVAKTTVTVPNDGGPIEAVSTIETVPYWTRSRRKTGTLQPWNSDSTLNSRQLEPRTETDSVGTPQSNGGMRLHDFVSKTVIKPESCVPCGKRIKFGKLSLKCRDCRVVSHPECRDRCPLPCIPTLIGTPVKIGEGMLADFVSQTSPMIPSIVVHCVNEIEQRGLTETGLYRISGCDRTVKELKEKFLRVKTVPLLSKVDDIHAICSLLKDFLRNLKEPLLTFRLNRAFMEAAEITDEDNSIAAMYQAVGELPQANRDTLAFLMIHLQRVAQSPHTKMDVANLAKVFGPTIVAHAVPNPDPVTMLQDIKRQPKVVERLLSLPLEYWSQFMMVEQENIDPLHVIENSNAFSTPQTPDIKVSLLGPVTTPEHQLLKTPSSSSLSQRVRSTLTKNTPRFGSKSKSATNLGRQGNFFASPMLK

inhibition, inactive:
O=C1OC(c2ccc(F)cc2)=N/C1=C\c1ccc(Br)o1 12.2%
NC(=O)CC(NC(=O)c1ccccc1)c1ccc(N2CCN(c3ccccn3)CC2)c([N+](=O)[O-])c1 (stereo not given) 6.77%
CC(C)CCNC(=O)CCCCn1c(=O)[nH]c2ccsc2c1=O 1.12%
CCn1cc(C(=O)NC2CCCCC2)c(=O)c2ccc(C)nc21 6.08%
CCOc1ccccc1OCCCCOc1ccccc1F 8.35%
CCOc1ccccc1C(=O)N[C@H](C(=O)NNC(=O)c1cccs1)C(C)C 2.5%
Cc1ccc(C)c(SCC(=O)NC(=O)NCc2ccccc2)c1 6.96%
Cc1ccc(NC(=O)N2CCCC2C(=O)Nc2ccc(-n3cnnn3)c(C)c2)cc1 (stereo not given) -9.47%
CN1CCCN(C2C3CC4CC(C3)CC2C4)CC1 (stereo not given) 14.8%
CS(=O)(=O)N1CCN(C(=O)NC23CC4CC(CC(C4)C2)C3)CC1 -2.26%
C/C(=N/OCC(=O)Nc1ccc(C)cc1C)c1cccs1 17%
O=c1cc(-c2ccccc2[N+](=O)[O-])oc2ccccc12 4.61%
Nc1c([N+](=O)[O-])c(=O)oc2ccccc12 3.99%
CN(C)S(=O)(=O)c1cccc(C(=O)c2nccn2C)c1 2.41%
Cc1ccc(C(=O)Nc2ncc(C)s2)s1 3.92%
Cc1ccsc1C=Nc1ccc(O)cc1 18.4%
Cc1ccc(-c2nc(C=Nc3ccc(O)cc3)c(O)o2)cc1 19%
COc1ccccc1NS(=O)(=O)c1cc(NC(=O)c2ccc(Cl)nc2)ccc1N1CCCC1 9.85%
CCn1nc(C)c(NC(=O)CSc2nnc(-c3ccco3)n2C)c1C 5.76%
Cc1nn(CCCC(=O)Nc2cnn(Cc3ccc(F)cc3)c2)c(C)c1[N+](=O)[O-] -3.65%
CC(C)c1ccc(NC2CCCN(C(=O)c3cccc(N4CCNC4=O)c3)C2)cc1 (stereo not given) 9.26%
O=C(c1cccc(N2CCNC2=O)c1)N1CCCC(Nc2cccc(F)c2)C1 (stereo not given) -0.6%
Cc1ccc(C(=O)N2CCCC(Nc3cccc(F)c3)C2)cc1N1CCNC1=O (stereo not given) 7.34%
Cc1ccc(NC2CCCN(C(=O)c3ccc(C)c(N4CCNC4=O)c3)C2)cc1C (stereo not given) 15.1%
COc1cc(OC)cc(C(=O)N2CCCC(Nc3ccc(F)cc3)C2)c1 (stereo not given) 3.07%
COc1cccc(C(=O)N2CCCC(Nc3ccc(C)c(C)c3)C2)c1 (stereo not given) 16.7%
CC(C)CNc1nc(N)c([N+](=O)[O-])c(NC2CCCCC2)n1 9.84%
CCc1nn2c(=O)cc(CSCC(=O)Nc3ccccc3Cl)nc2s1 10.2%
Cc1ccc(CN2CCN(Cc3ccc(OC(C)C)cc3)CC2CCO)o1 (stereo not given) 8.44%
Cc1cccnc1NC(=O)CCCNC(=O)c1ccc(Cl)cc1 5.51%
Nc1ccc(CCc2ccccn2)cc1 -1.15%
Oc1cccc(CCc2ccccn2)c1 -0.46%
COCCNC(=O)COc1cccc(Oc2ccccc2)c1 12.7%
O=C(COC(=O)COc1ccccc1)NCc1ccco1 5.42%
COc1ccc(OCC(=O)OCC(=O)NCc2ccco2)cc1 5.26%
COCCNC(=O)COc1ccc(Oc2ccccc2)cc1 8.68%
O=C(COc1ccc(Cl)cc1)OCC(=O)N1CCCC1 8.63%
O=C(COc1ccc(Cl)cc1)OCC(=O)N1CCCCCC1 11.4%
Cc1ccc(CNC(=O)C2CCC(CNS(=O)(=O)c3cccs3)CC2)cc1 (stereo not given) 5.1%
Cc1cccc(NC(=O)CNC(=O)c2ccc(-n3cncn3)c([N+](=O)[O-])c2)c1C 0.04%
Cc1cc(OC(C)C(=O)NCc2cccnc2)c2c(C)cc(=O)oc2c1 (stereo not given) 3.28%
CC(NS(=O)(=O)c1ccc2c(c1)C(C)(C)C(=O)N2C)c1ccccc1 (stereo not given) 3.16%
N/C(=N\c1nc2c(c(=O)[nH]1)CCC2)Nc1ccccc1C(F)(F)F -0.36%
CSc1nc2c(c(=O)[nH]c(=O)n2C)n1Cc1ccc(Cl)cc1 11.4%
Cn1c(=O)[nH]c(=O)c2c1nc(Br)n2Cc1ccc(Cl)cc1 8.01%
O=C(O)CCC(=O)Nc1cccc(-c2nc3ccccc3o2)c1 -9.77%
CCN(CC)S(=O)(=O)c1ccc2c(c1)c(=O)c(C(=O)N1CCN(c3ccccc3)CC1)cn2C 1.44%
CN(C)CCCN1c2ccccc2Sc2ccc3ccccc3c21 15.1%
CCN(CC)CCN1c2ccccc2Sc2ccc3ccccc3c21 10.6%
COc1cc(C(C)=O)ccc1OCC(O)CNCC1(N2CCCCC2)CCCCC1 (stereo not given) 27.1%
OC(CNCC1(N2CCCCC2)CCCCC1)COc1ccc(Cl)cc1Cl (stereo not given) 17.6%
O=C(NCC1CCCO1)c1cc(C(=O)C2CCCCC2)c[nH]1 (stereo not given) 4.74%
CCCCCOC(=O)CSc1nc2c(c(=O)[nH]c(=O)n2C)n1Cc1ccc(Cl)cc1 1.35%
O=C(CSc1ccc(-c2ccco2)nn1)Nc1ccc(F)cc1F 9.4%
COc1ccc(/C=C/C(=O)CCC(=O)O)cc1 2.46%
Cc1ccc(N2CC3=C(C2=O)C(c2ccccc2)NC(=O)N3C)cc1 (stereo not given) 6.8%
CN1C(=O)NC(c2ccc(O)cc2)C2=C1CN(c1ccccc1)C2=O (stereo not given) 10.4%
CSc1ccccc1NC(=S)Nc1cc(C)cc(C)c1 9.21%
COc1ccc(S(=O)(=O)N2CCOCC2)cc1NC(=O)Cc1ccccc1Cl 5.39%
CCN(CC)c1ccc(CNc2ccc(Br)cn2)cc1 4.81%
CCN(CC)c1ccc(NC(=O)c2cncc(Br)c2)cc1 30.6%
Nc1nc2cc(S(=O)(=O)NC3=NCCCCC3)ccc2s1 38.9%
CCc1ccc(C(=O)OCC(=O)Nc2cccc(S(=O)(=O)NC3=NCCCCC3)c2)cc1 5.3%
O=S(=O)(NC1=NCCCCC1)c1ccc2ccccc2c1 2.56%
O=S(=O)(Nc1nc2c(s1)CCCC2)c1ccc2ccccc2c1 8.29%
